From PubChem
TR SRC2 fluor cs: counter-screen for TRb-SRC2 inhibitors: fluorescence interference. TRb/SRC2 Texas Red total fluorescence interference. Potency, µM (series often up to 106 µM), for inactives: at the top dose fluorescence change, negative = quenching. actives 0.29% (n = 280,000). AID 1479; active = well fitted curve in either direction with a large enough effect; inconclusive = small, poorly fitted or top-dose-only effect
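Human TRb ligand-binding domain at 0.6 uM with 20 nM Texas Red SRC2 peptide in Tris buffer containing 1 uM T3 and 5% DMSO, incubated with compound 5 h at ambient temperature. Total fluorescence (555/632 nm) calculated as parallel + 2 × perpendicular.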
RGS12 GoLoco inh: inhibitors of human Gai1-RGS12 GoLoco interaction (red fluorophore) | actives 0.44% (n = 230,000) | Gai1:RGS12 GoLoco peptide FP, rhodamine, 10 min | P63096 | Potency, µM (titrated, usually from 61.6 µM), for inactives: top-dose activity, negative = inhibition, usual class: inhibitors; active = well fitted inhibition curve with a large enough effect, not every such curve was filed as active; inactive = no such curve, though single readings can be large or run the other way; note: nearly all actives have a fitted effect of over 30% in size
Target sequence (P63096 whole entry, looked up): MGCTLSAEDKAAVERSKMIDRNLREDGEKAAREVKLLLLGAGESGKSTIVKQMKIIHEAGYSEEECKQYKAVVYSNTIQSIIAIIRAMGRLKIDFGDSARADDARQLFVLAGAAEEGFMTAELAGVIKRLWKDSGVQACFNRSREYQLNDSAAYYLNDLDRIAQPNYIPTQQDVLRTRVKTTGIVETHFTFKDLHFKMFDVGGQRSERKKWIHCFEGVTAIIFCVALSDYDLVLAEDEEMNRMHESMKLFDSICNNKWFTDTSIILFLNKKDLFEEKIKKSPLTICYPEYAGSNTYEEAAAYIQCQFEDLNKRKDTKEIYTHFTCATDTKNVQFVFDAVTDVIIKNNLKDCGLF
TRb-SRC2 inh: inhibitors of human thyroid hormone receptor beta-SRC2 interaction. actives 0.065% (n = 280,000). Potency, µM (titrated, usually from 106 µM), without a hit: top-dose activity change, negative = inhibition, usual class: inhibitors. TRbeta-SRC2 peptide binding, fluorescence polarization; receptor liganded with 1 µM T3;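 note: plate controls were bound peptide for no effect and peptide without receptor for full effect; nearly all actives have a fitted effect of over 50% in size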
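Fluorescence polarization of 20 nM Texas Red SRC2 peptide with 0.6 uM human TRb ligand-binding domain, in Tris buffer with 1uM T3 and 5% DMSO. Incubated 5 hr ambient; normalized to unbound and bound controls.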
Tau fluor cs: counter-screen for tau fibril formation inhibitors | tau K18 P301L Alexa594 fluorescence, heparin fibrillization | Potency, µM (highest dose often 57.7 µM), without a hit: at the top dose activity change, negative = decrease | actives 0.93% (n = 280,000); note: nearly all actives have a fitted effect of over 55% in size
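Human tau K18 P301L (15 uM unlabeled, 0.24 uM Alexa 594-labeled) in 100 mM sodium acetate pH 7 with 20 uM heparin, 6 hr at 37 C. ThT 30 uM added, 1 hr ambient; Alexa 594 FP and total fluorescence read at 555/632 nm.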
Tau ThT inhib: inhibitors of human tau fibril formation, thioflavin T binding. P10636. recombinant tau K18 P301L (four-repeat tau fragment), heparin-induced fibrillization, ThT fluorescence. Potency, µM (doses to about 57.4 µM), for inactives: at the top dose activity, negative = inhibition, actives largely listed as inhibitors. actives 2.1% (n = 270,000); note: nearly all actives have a fitted effect of over 55% in size
Target sequence (P10636 561-689 P618L limits assumed): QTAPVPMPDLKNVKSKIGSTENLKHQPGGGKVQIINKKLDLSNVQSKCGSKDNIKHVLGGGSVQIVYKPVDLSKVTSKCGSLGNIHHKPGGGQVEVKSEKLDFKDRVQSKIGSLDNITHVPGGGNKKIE
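Heparin-induced fibrillization of the P301L-mutant K18 repeat-domain fragment of human tau was followed by ThT binding in quantitative high-throughput format.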
Tau FP inhib: tau fibrillization inhibition (FP). Potency, µM (series often up to 57.7 µM), inactives show top-dose activity, negative = inhibition, most hits filed as inhibitors. P10636. K18 P301L tau heparin fibrillization, Alexa594 FP, 6 h. actives 0.39% (n = 280,000); note: nearly all actives have a fitted effect of over 55% in size
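Human K18 P301L fragment (15 uM unlabeled plus 0.24 uM Alexa 594-labeled) in 100 mM sodium acetate pH 7 with compound, aggregation induced by 20 uM heparin for 6 hr at 37 C. ThT (30 uM) added for 1 hr, then Alexa 594 FP read.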
Active calls of the source: *; ? = inconclusive; nt = no result shown; [ ] = remark or other dose. Most compounds without a hit are left out; they make up all but 3.2% or so of the library. Unless noted, calls come from the whole dose curve; as a rule, active = well fitted curve in the direction sought with a large enough effect; inconclusive = small, poorly fitted or top-dose-only effect, or another doubt; inactive = no such curve, though single readings can be large; an effect the other way counts as inactive or inconclusive. Unless noted, % is set by controls: 0 for no effect and ±100 for the full control effect; potency is the fitted concentration of half-maximal effect.

SMILES	TR SRC2 fluor cs	RGS12 GoLoco inh	TRb-SRC2 inh	Tau fluor cs	Tau ThT inhib	Tau FP inhib
COc1ccc(OC)c(N2C(=O)C(Cl)=C(N3CCOCC3)C2=O)c1	-5.3%	1.5%	4.2%	?	14.1µM*	25.1µM*
CC(=O)O[C@@H]1[C@@H](O)CN[C@@H]1Cc1ccccc1	-1.7%	nt	-1.2%	nt	nt	nt
Cc1ccccc1OCC(=O)N/N=C/c1cccc(Oc2ccc([N+](=O)[O-])cc2[N+](=O)[O-])c1	1.7%	1.7%	-11.2%	6.31µM*[quencher]	?	-5.9%
CC1=CC(=O)OC1Cc1ccc2ccccc2n1 (stereo unspecified)	-0.7%	-5.6%	-1.2%	2.0%	2.6%	0.1%
COc1cc(O)cc(/C=C/c2ccccc2)c1	-0.8%	4.3%	-3.4%	?	-7.9%	?
O=C1C(=C(O)c2ccccc2)C(=O)c2ccccc21	0.3%	-7.1%	-19.2%	-21.7%	?	?
COc1ccc(N=C2NC(=O)/C(=C/c3ccc(O)c(OC)c3)S2)cc1	-14.2%	2.2%	3.8%	?	3.55µM*	4.5%
COCCn1c(=O)c(-c2cn(C)c3ccccc23)nc2cnc(N3CCNCC3)nc21	nt	3.9%	nt	nt	nt	nt
Clc1cccc(N/N=C/c2ccc(N3CCOCC3)s2)c1	-49.5%	-4.3%	7.1%	15.8µM*[quencher]	12.6µM*	?
COc1cc(/C=N/Nc2nnc3c(n2)[nH]c2ccccc23)ccc1O	1.5%	-5.1%	8.3%	-23.9%	0.708µM*	6.4%
COc1ccc(/C=C2\SC(=O)NC2=S)cc1OC	-5.8%	38.4%	-2.7%	-27.3%	8.91µM*	?
CC[C@H](C)[C@H](NC(=O)[C@H](CO)NC(=O)[C@H](CC(C)C)NC(=O)[C@H](CO)NC(=O)[C@@H]1CCCN1C(=O)[C@H](CC(N)=O)NC(=O)[C@@H](N)CC(=O)O)C(=O)N[C@@H](CC(=O)O)C(=O)N[C@@H](CC(C)C)C(=O)N[C@H](C(=O)N[C@@H](Cc1ccccc1)C(=O)N[C@@H](Cc1cnc[nH]1)C(=O)N[C@@H](CC(C)C)C(=O)N[C@@H](CC(C)C)C(=O)N[C@@H](CCCNC(=N)N)C(=O)N[C@H](C(=O)N[C@@H](CC(C)C)C(=O)N[C@@H](CC(C)C)C(=O)N[C@@H](CCC(=O)O)C(=O)N[C@@H](CC(C)C)C(=O)N[C@@H](C)C(=O)N[C@@H](CCCNC(=N)N)C(=O)N[C@H](C(=O)N[C@@H](CCC(N)=O)C(=O)N[C@@H](CO)C(=O)N[C@@H](CCC(N)=O)C(=O)N[C@@H](CCCNC(=N)N)C(=O)N[C@@H](CCC(=O)O)C(=O)N[C@@H](CCCNC(=N)N)C(=O)N[C@@H](C)C(=O)N[C@@H](CCC(=O)O)C(=O)N[C@@H](CCC(N)=O)C(=O)N[C@@H](CC(N)=O)C(=O)N[C@@H](CCCNC(=N)N)C(=O)N[C@H](C(=O)N[C@H](C(=O)N[C@@H](Cc1ccccc1)C(=O)N[C@@H](CC(=O)O)C(=O)N[C@@H](CO)C(=O)N[C@H](C(N)=O)C(C)C)[C@@H](C)CC)[C@@H](C)CC)[C@@H](C)O)[C@@H](C)O)[C@@H](C)O	1.8%	nt	-0.4%	nt	nt	nt
COc1cc(CCN2C(=O)N[C@@H](c3ccccc3)C(C(C)=O)=C2C)cc(OC)c1OC	-2.2%	5.6%	0.9%	-0.5%	0.6%	1.6%
COc1ccc(OC)c(N2Cc3cc(C)c(C)cc3C2)c1	1.3%	22.0%	-24.5%	-22.1%	?	-7.8%
Cc1ccc(-c2nc3ccc([N+](=O)[O-])cc3[nH]2)cc1	4.0%	8.6%	-0.3%	?	?	2.0%
Oc1ccccc1-c1nc2c3ccccc3c3ccccc3c2[nH]1	-3.9%	11.2%	2.0%	10µM*[quencher]	?	-4.9%
COc1ccccc1-n1c(SCC(=O)c2ccc(O)cc2O)nc2cc([N+](=O)[O-])ccc21	-3.4%[53 µM]	15.0%	-0.3%[53 µM]	10µM*[quencher]	-4.8%	?
CN(C)CCNC(=O)C1CCN(c2ncnc3c2nc2n3CCCCC2)CC1	25.1µM*[quencher]	nt	-9.6%	8.4%	9.2%	-1.1%
O=S1(=O)C2CC3OC2(CC3c2ccc(F)cc2)CN1Cc1ccc(Cl)cc1 (stereo unspecified)	0.0%	nt	6.0%	nt	nt	nt
Cc1cc(O)c(/C=N/OCc2ccc(Cl)cc2Cl)c(=O)o1	4.0%	3.7%	5.8%	-2.0%	-7.2%	-1.7%
O=C(N/N=C/c1cccc(OC(=O)c2ccc3c(c2)OCO3)c1)c1cncc(Br)c1	-14.0%	63.3%	?	?	?	?
COc1cccc(C2NC(C(=O)O)CCC2C)c1 (stereo unspecified)	-3.7%[11.2 µM]	nt	-3.3%[11.2 µM]	-8.2%[11.6 µM]	-6.4%[11.5 µM]	-11.6%[11.6 µM]
C/C(=C\C(=O)c1ccccc1)Nc1ccc(O)cc1	-15.0%	-4.2%	?	?	?	7.0%
Cc1ccc(NS(=O)(=O)c2cc([N+](=O)[O-])ccc2NNC(=S)Nc2cc(C)ccc2C)c(C)c1	-0.5%	191.9%	3.0%	12.6µM*[quencher]	?	4.2%
CCCCCCCCCC(C)=O	-3.8%[201 µM]	nt	6.9%[201 µM]	nt	nt	nt
SMILES	TR SRC2 fluor cs	RGS12 GoLoco inh	TRb-SRC2 inh	Tau fluor cs	Tau ThT inhib	Tau FP inhib
COc1cc(/C=C2\SC(=O)N(c3ccc(O)cc3)C2=O)cc(OC)c1OC	-3.4%	2.5%	-2.2%	-16.7%	-13.9%	-7.9%
COc1ccc(NC(=O)/C(C#N)=C\C=C\c2ccco2)cc1	3.6%	14.2%	3.8%	-9.2%	2.51µM*	12.8%
CCCCc1[nH]nc2c1C1(C(=O)N(CC)c3ccccc31)C(C#N)=C(N)O2 (stereo unspecified)	-2.3%	-8.9%	-2.2%	-12.2%	-8.6%	-0.1%
Cc1cccc2cc3c(N)c(C(=O)N4CCc5ccccc54)sc3nc12	-0.5%	-22.9%	-3.0%	?	4.47µM*	?
CC(C)N=C=NC(C)C	-1.6%	2.6%	3.9%	nt	nt	nt
CC1=NOC(=O)/C1=C\c1ccc(-c2ccc(Br)cc2)o1	-4.6%	8.4%	-2.9%	-29.9%	28.2µM*	2.4%
CCOC(=O)C1OC1C(=O)NC(CC(C)C)C(=O)NCCC(C)C (stereo unspecified)	-1.2%	-4.2%	0.8%	-0.9%	-5.7%	2.4%
O=C(NCCc1nc2ccccc2[nH]1)c1ccc([N+](=O)[O-])cc1	-2.1%	2.9%	-4.9%	-4.2%	?	2.9%
CC1CCN(c2ccc(/C=N\Nc3nncn3N)cc2[N+](=O)[O-])CC1	0.9%	0.9%	-1.0%	-29.4%	10µM*	-3.2%
Cc1ccc(Cn2cc(/C=N/Nc3ccc([N+](=O)[O-])cn3)c3ccccc32)cc1	-2.7%	44.0%	1.2%	11.2µM*[quencher]	10µM*	12.3%
CCCCCCc1ccc(-c2ncc(N)cn2)cc1	-1.4%	4.1%	-2.3%	14.1µM*[quencher]	-19.9%	7.5%
CCCCCCCCCC[n+]1cccc2c3ccccc3ccc21	-0.5%	10µM*	3.3%	0.3%	-14.3%	-10.0%
CC1(C)CC2(CC(c3ccccc3F)c3ccc(O)c(O)c3O2)NC(=S)N1 (stereo unspecified)	-3.8%	-22.7%	-1.0%	?	22.4µM*	?
Cc1ccccc1OCc1ccc(-c2nc(C#N)c(N3CCN(c4ccccc4)CC3)o2)o1	3.98µM*[quencher]	nt	-14.0%	-19.0%	-5.4%	-2.6%
